Experimental data published in PubChem BioAssay (Tox21).
Values joined by “and” are separate entries in the source; they are usually repeats but may differ in a detail not shown here. Identical values can stand only once. Records with an inconclusive call do not appear. Active and inactive are the calls of the source. Unless noted, calls follow the shape of the dose curve; as a rule, active = well fitted curve in the direction sought with a large enough effect in the repeat runs; inconclusive = weak or mixed curves; inactive = no such curve, though single readings can be large; an effect the other way counts as inactive or inconclusive.

Experiments:
[1] = qHTS assay to identify small molecule agonists of the hypoxia (HIF-1) signaling pathway - cell viability counter screen (AID 1224844; calls by dose curve; also: nearly all actives have a fitted effect of over 50% in size)
In short: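 Multiplexed with the HRE beta-lactamase assay, this viability read used CellTiter-Glo luminescence (30 min, RT) on HRE-bla ME-180 cells treated 17 hrs with compounds in 0.5% dialyzed FBS medium.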

[2] = qHTS assay to identify small molecule agonists of H2AX (AID 1224845; active = well fitted activation curve with a large enough effect in the signal ratio in the repeat runs, not every such curve was filed as active; the % refers to the signal ratio; also: potency is read from the fitted curve at half-maximal effect)
In short: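 Wild-type CHO-K1 cells, plated overnight, exposed 3hr at 37C to 15 concentrations (0.76% DMSO final). Lysed, then HTRF anti-pH2AX (S139) cryptate and anti-H2AX-d2 antibodies, 24 hr room temperature; 665/620 nm emission read.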

[3] = qHTS assay to identify small molecule agonists of the hypoxia (HIF-1) signaling pathway (AID 1224846; active = well fitted activation curve with a large enough effect in the signal ratio in the repeat runs, not every such curve was filed as active; the % refers to the signal ratio)
In short: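 Hypoxia-pathway activation was scored as increased beta-lactamase from an HRE-controlled reporter in ME-180 cells; plated at 2,000 cells per well with 0.5% dialyzed FBS, they were exposed 17 hrs to compounds and then given CCF4-AM.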

[4] = qHTS assay to identify small molecule agonists of H2AX - cell viability counter screen (AID 1224847; calls by dose curve; also: top concentration of the series differs between compounds; nearly all actives have a fitted effect of over 30% in size)
In short: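 CHO-K1 wt, 1000 cells/well, o/n 37C; cpds 15 conc, 3 h 37C, 0.76% DMSO; CellTiter-Glo, 30 min RT, luminescence.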

[5] = qHTS RealTime-Glo MT Cell Viability Assay in HepG2 cells - 24 hour (AID 1224867); also: nearly all actives have a fitted effect of over 50% in size
In short: (§1)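 qHTS, HepG2, 600 cells/well, RealTime-Glo (NanoLuc + prosubstrate) added with cells; 5 h preincubation; DMSO compound addition; 37 C; luminescence at 0/8/16/24/32/40 h.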

[6] = qHTS RealTime-Glo MT Cell Viability Assay in HEK293 cells - 32 hour (AID 1224868); also: nearly all actives have a fitted effect of over 50% in size; also: potency is read from the fitted curve at half-maximal effect
In short: (§2)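 Assay medium contained NanoLuc luciferase plus cell-permeant prosubstrate, added with HEK293 cells at 600 cells/well. After 5 h at 37 C/5% CO2 compounds were added; plates stayed at 37 C for 40 h with serial luminescence reads.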

[7] = A CellTox Green Cytotoxicity Assay to monitor cytotoxicity in HEK293 cells - 0 hour (AID 1224869); also: nearly all actives have a fitted effect of over 50% in size
In short: (§3)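 Seeding of HEK293 cells together with cytotoxicity dye preceded a 5 h incubation at 37 C/5% CO2. Test compounds in DMSO were then added and fluorescence monitored across 40 h.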

[8] = qHTS RealTime-Glo MT Cell Viability Assay in HepG2 cells - 40 hour (AID 1224870); also: nearly all actives have a fitted effect of over 50% in size
In short: (§4)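 HepG2 cells (600/well) mixed with RealTime-Glo MT reagent, settled 5 h at 37 C/5% CO2 before compound addition. Nonlytic NanoLuc luminescence from viable-cell prosubstrate reduction read repeatedly during 40 h treatment at 37 C.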

[9] = A CellTox Green Cytotoxicity Assay to monitor cytotoxicity in HEK293 cells - 40 hour (AID 1224871); also: nearly all actives have a fitted effect of over 45% in size
In short: as §3

[10] = qHTS RealTime-Glo MT Cell Viability Assay in HEK293 cells - 16 hour (AID 1224872)
In short: as §2

[11] = qHTS RealTime-Glo MT Cell Viability Assay in HepG2 cells - 8 hour (AID 1224873); also: nearly all actives have a fitted effect of over 55% in size
In short: as §4

[12] = qHTS RealTime-Glo MT Cell Viability Assay in HEK293 cells - 40 hour (AID 1224874); details: RealTime-Glo luminescence; max response: active compounds read low; also: nearly all actives have a fitted effect of over 50% in size; also: potency is read from the fitted curve at half-maximal effect
In short: (§5)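 Tox21 screen in HEK293 using RealTime-Glo MT chemistry, with cells and reagent co-dispensed. Luminescence proportional to viable cell number was captured at intervals during 40 h compound exposure at 37 C.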

[13] = A CellTox Green Cytotoxicity Assay to monitor cytotoxicity in HEK293 cells - 24 hour (AID 1224875); also: nearly all actives have a fitted effect of over 45% in size
In short: as §3

[14] = A CellTox Green Cytotoxicity Assay to monitor cytotoxicity in HepG2 cells - 16 hour (AID 1224876); also: nearly all actives have a fitted effect of over 45% in size
In short: (§6)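 Nonlytic assay: viable cells exclude the dye, so fluorescence scales with cell death. HepG2 at 600 cells/well, compounds added after 5 h, signal read across 40 h.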

[15] = qHTS RealTime-Glo MT Cell Viability Assay in HepG2 cells - 32 hour (AID 1224877); also: nearly all actives have a fitted effect of over 55% in size
In short: as §1

[16] = A CellTox Green Cytotoxicity Assay to monitor cytotoxicity in HepG2 cells - 24 hour (AID 1224878); also: nearly all actives have a fitted effect of over 45% in size
In short: as §6

[17] = A CellTox Green Cytotoxicity Assay to monitor cytotoxicity in HepG2 cells - 40 hour (AID 1224879); also: nearly all actives have a fitted effect of over 40% in size
In short: as §6

[18] = qHTS RealTime-Glo MT Cell Viability Assay in HEK293 cells - 0 hour (AID 1224880)
In short: as §5

[19] = qHTS assay to identify small molecule agonists of the estrogen related receptor (ERR) signaling pathway from Tox21 library (AID 1224849; calls by dose curve; also: nearly all actives have a fitted effect of over 15% in size); details: ERR reporter cell line, ONE-Glo luciferase, 18 h; at 92.4 µM (top of the series)
In short: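 Six hours post-seeding at 37 C/5% CO2, ERR cells receive DMSO-solubilised compounds; after 18 h at 37 C, ONE-Glo reagent is applied and luminescence recorded.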

[20] = qHTS assay to identify small molecule antagonists of the estrogen related receptor (ERR) signaling pathway from Tox21 library (AID 1224848); also: nearly all actives have a fitted effect of over 50% in size
In short: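 ERR reporter cell line (from NTP) seeded 2,000 cells/well, rested 6 h at 37 C/5% CO2, then pin-dosed with compounds in DMSO. After 18 h at 37 C, ONE-Glo added; luminescence read after 30 min at room temperature.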
% is scaled to controls: 0 for no effect and ±100 for the full control effect.

CCCCC(CC)COC(=O)c1c(Br)c(Br)c(Br)c(Br)c1C(=O)OCC(CC)CCCC (stereo not given)
inactive: Potency [1] | Potency [2] | outcome [3] | Potency [4] | Potency [5] | Potency [6] | Potency [7] | Potency [8] | Potency [9] | Potency [10] | Potency [11] | max response [12] -1.1% | Potency [13] | Potency [14] | Potency [15] | Potency [16] | Potency [17] | outcome [18]

CC(C)(C)N(NC(=O)c1ccc(Cl)cc1)C(=O)c1ccccc1
inactive: Potency [1] | Potency [2] | outcome [3] | Potency [4] | activity change, positive = activation [19] -30.6% | Potency [5] | Potency [7] | Potency [8] | Potency [9] | Potency [11] | Potency [13] | Potency [14] | Potency [15] | Potency [16] | outcome [18]

CCCC[N+](CCCC)(CCCC)CCCC
inactive: Potency [1] | Potency [2] | outcome [3] | Potency [4] | Potency [20] | activity change, positive = activation [19] -11.1% | Potency [5] | Potency [7] | Potency [8] | Potency [9] | Potency [11] | Potency [13] | Potency [14] | Potency [15] | Potency [16] | outcome [18]

Oc1cccc(Cl)c1
inactive: Potency [1] | Potency [2] | outcome [3] | Potency [4] | Potency [20] | activity change, positive = activation [19] 1.9% | Potency [5] | Potency [6] | Potency [7] | Potency [8] | Potency [9] | Potency [10] | Potency [11] | max response [12] 0.464% | Potency [14] | Potency [15] | Potency [16] | Potency [17] | outcome [18]

CCCCCCCCCCCCN(C)C
inactive: Potency [1] | Potency [2] | outcome [3] | Potency [4] | Potency [20] | activity change, positive = activation [19] 3.27% | Potency [5] | Potency [6] | Potency [7] | Potency [8] | Potency [9] | Potency [10] | Potency [11] | max response [12] -4.6% | Potency [14] | Potency [15] | Potency [16] | outcome [18]

CN(C)C(=O)Nc1cccc(OC(=O)NC(C)(C)C)c1
inactive: Potency [1] | Potency [2] | outcome [3] | Potency [4] | activity change, positive = activation [19] -15.7% | Potency [5] | Potency [7] | Potency [8] | Potency [9] | Potency [10] | Potency [11] | max response [12] -14.3% | Potency [14] | Potency [15] | Potency [16] | Potency [17] | outcome [18]

CC(Oc1cc(Cl)c(Cl)cc1Cl)C(=O)O (stereo not given)
inactive: Potency [1] | Potency [2] | outcome [3] | Potency [4] | Potency [5] | Potency [6] | Potency [7] | Potency [8] | Potency [9] | Potency [10] | Potency [11] | max response [12] 3.67% | Potency [13] | Potency [14] | Potency [15] | Potency [16] | Potency [17] | outcome [18]

Cc1nc2ccccc2c(=O)n1-c1ccccc1Cl
inactive: Potency [1] | outcome [3] | Potency [4] | activity change, positive = activation [19] -29.9% | Potency [5] | Potency [7] | Potency [8] | Potency [9] | Potency [13] | Potency [14] | Potency [15] | Potency [16] | outcome [18]
active: Potency [2] 27.8 µM | Potency [6] 21.4 µM | Potency [12] 21.4 µM

C=CCc1ccccc1O
inactive: Potency [1] | Potency [2] | outcome [3] | Potency [4] | Potency [20] | activity change, positive = activation [19] 0.524% | Potency [5] | Potency [7] | Potency [8] | Potency [9] | Potency [11] | max response [12] 7.74% | Potency [13] | Potency [14] | Potency [15] | Potency [16] | Potency [17] | outcome [18]

O=C=NC1CCCCC1
inactive: Potency [1] | Potency [2] | outcome [3] | Potency [4] | Potency [20] | Potency [5] | Potency [6] | Potency [7] | Potency [8] | Potency [9] | Potency [10] | Potency [11] | max response [12] 8% | Potency [13] | Potency [14] | Potency [15] | Potency [16] | Potency [17] | outcome [18]

COc1cc(CC(C)N)c(OC)cc1Br (stereo not given)
inactive: Potency [1] | Potency [2] | outcome [3] | Potency [4] | Potency [20] | activity change, positive = activation [19] -12.2% | Potency [5] | Potency [7] | Potency [8] | Potency [9] | Potency [10] | Potency [11] | Potency [13] | Potency [14] | Potency [15] | outcome [18]

Clc1ccc(Cl)c(Cl)c1
inactive: Potency [1] | Potency [2] | outcome [3] | Potency [4] | Potency [20] | activity change, positive = activation [19] -0.809% and 5.15% | Potency [5] | Potency [6] | Potency [7] | Potency [8] | Potency [9] | Potency [10] | Potency [11] | max response [12] -1.09% and 2.8% | Potency [14] | Potency [15] | Potency [16] | Potency [17] | outcome [18]

C[N+]1(CCC(C(N)=O)(c2ccccc2)c2ccccc2)CCCCC1
inactive: Potency [1] | Potency [2] | outcome [3] | Potency [4] | Potency [5] | Potency [6] | Potency [7] | Potency [8] | Potency [9] | Potency [10] | Potency [11] | max response [12] 0.771% | Potency [13] | Potency [14] | Potency [15] | Potency [16] | Potency [17] | outcome [18]

CCOC(=O)NC(O)C(Cl)(Cl)Cl (stereo not given)
inactive: Potency [1] | Potency [2] | outcome [3] | Potency [4] | Potency [5] | Potency [6] | Potency [7] | Potency [8] | Potency [9] | Potency [10] | Potency [11] | max response [12] 7.58% | Potency [13] | Potency [14] | Potency [15] | Potency [16] | Potency [17] | outcome [18]
